Broadly, the viability is a read-out of living cells in per cent, often relative to untreated cells.

A short description of this test: reversal of MRP1-mediated doxorubicin resistance, pilot screen, H69AR cells, doxorubicin co-treatment (AID 601). Particulars: H69AR cells, CellTiter-Glo, 72 h; compound alone cytotoxicity; at 10 µM. (In general: Cellular ATP, detected with luciferase, serves as a proxy for viable cell number.)
Regarding `CCOC(=O)C1CCCN(C(=O)CNS(=O)(=O)c2ccc(Br)s2)C1` (stereo not drawn), the viability was 95.7%. In the case of `COc1ccc(CN(C)CC(=O)c2c(N)n(Cc3ccccc3)c(=O)n(C)c2=O)c(OC)c1` it was 93.9%; in that of `CC(CN1CCOCC1)(NS(=O)(=O)c1ccccc1)c1ccccc1` (stereo not drawn), 95.9%; in that of `CCOC(=O)CSC1=Nc2ccccc2C2=NC(CC(=O)NCc3cccs3)C(=O)N12` (stereo not drawn), 91.7%. Turning to `Cc1ccc(-c2nn3c(C)nnc3s2)cc1N`, the viability turned out to be 94.7%. In the case of `CC1(C)C2CCC1(CS(=O)(=O)NCc1ccc(C(=O)O)cc1)C(=O)C2` (stereo not drawn), the viability stood at 108%.

For `O=c1c2ccccc2c(C=Nc2ccc(Cl)cn2)c(O)n1-c1cc(Cl)ccc1N1CCOCC1`, the viability came to 89.1%. In the case of `O=C(Nc1ccc(S(=O)(=O)Nc2ccc(Cl)cc2)cc1)C1CCCO1` (stereo not drawn), the viability turned out to be 90.2%. Consider `CCOc1ccc(C(=O)Nc2cc(C)on2)cc1OCC`, for which the viability was 89.9%.

With `O=C1CC(Cc2ccccc2)C(=O)N1CCc1ccc2c(c1)OCO2` (stereo not drawn), the viability was determined as 102%. In the case of `COc1ccccc1-c1nc(C(F)(F)F)c(OC)o1` it was 91.9%; in that of `OCCn1c(CSc2nnc(-c3ccco3)n2-c2ccccc2)nc2ccc(Cl)cc21`, 84.9%; in that of `COc1cc2c(cc1OC)CN(C(=O)COc1ccc(C#N)cc1)CC2`, 84.8%. For the compound `CCOC(=O)NC(=O)CSc1nnc(C)s1`, the viability is 105%.

Turning to `CC1(C)CC(=O)C2=C(C1)Nc1nc(SCCN3CCOCC3)[nH]c(=O)c1C2c1cccs1` (stereo not drawn), the viability came out at 89.9%. As to `COc1ccc(C(=O)CSc2nnc(CNc3ccc(C)cc3C)o2)cc1`, the viability turned out to be 82.2%. With `CCCCc1cc(=O)oc2c(CN3CCCC3)c(O)c(Cl)cc12`, the viability worked out at 96.6%. In the case of `CCOc1ccccc1OCC(=O)NCc1ccco1` it was 85.3%.

Source of the values: PubChem BioAssay.
